# RE007 growth inh – qHTS Assay for Inhibitors of the HIV-1 protein Vpr; S. pombe RE007 Vpr strain, BacTiter-Glo ATP luminescence, 24 h; Potency, µM (titrated, usually from 92.2 µM), without a hit: at the highest dose activity change, negative = less growth, usual class: inhibitors; 0.21% of 360,000 active; AID 651644, 2012; active = well fitted falling curve with a large enough effect; inconclusive = small, poorly fitted or top-dose-only effect; inactive = no such curve, though single readings can be large or run the other way; note: % is set by controls: 0 for no effect and ±100 for the full control effect; nearly all actives have a fitted effect of over 50% in size
#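 Fission yeast strain RE007, carrying one chromosomally integrated HIV-1 vpr copy, was seeded at OD 0.01 in PMG+AL medium with 23 nL pinned compound. After 24 h at 30 °C and 99% humidity, viability was read by BacTiter-Glo luminescence.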
# NS1 inh – qHTS Assay for Inhibitors of Influenza NS1 Protein Function. 0.4% of 270,000 active. Potency, µM (titrated, usually from 46.1 µM), for the others: at the highest dose activity, positive = more growth; calls by dose curve; note: actives are rising curves; nearly all actives have a fitted effect of over 50% in size
#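 S. cerevisiae expressing influenza A NS1, grown in glucose, washed, then diluted 1:100 into pH 6.0 -URA galactose medium with 23 nl compound. Growth recovery read as OD600; NS1-free strain serves as control.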
# TbPYK inhibitor – qHTS of Trypanosoma Brucei Inhibitors | 0.12% of 410,000 active | TbPYK enzyme, Kinase-Glo Plus ATP luminescence, 45 min | pyruvate kinase (Trypanosoma brucei), Q57TT1 | Potency, µM (highest dose often 76.8 µM), for the others: at the top dose activity, negative = inhibition, most hits filed as inhibitors; note: % is set by controls: 0 for no effect and ±100 for the full control effect; nearly all actives have a fitted effect of over 50% in size
#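 Assay buffer: 50 mM TEA pH 7.2, 100 mM KCl, 10 mM MgCl2, 0.05% BSA, 0.01% Tween-20. Pyruvate kinase from T. brucei plus substrate met compound, then ADP (130 uM final). Luminescence was read post 45 min RT.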
# LmPK inhibitor – qHTS Assay for Inhibitors of Leishmania Mexicana Pyruvate Kinase (LmPK); purified LmPK, Kinase-Glo ATP luminescence, 1 h; Q27686; 0.37% of 290,000 active; AID 1721, 2009; Potency, µM (series often up to 57.5 µM), for the others: top-dose activity change, negative = inhibition, usual class: inhibitors; note: % is set by controls: 0 for no effect and ±100 for the full control effect
# Target sequence (Q27686 whole entry, looked up): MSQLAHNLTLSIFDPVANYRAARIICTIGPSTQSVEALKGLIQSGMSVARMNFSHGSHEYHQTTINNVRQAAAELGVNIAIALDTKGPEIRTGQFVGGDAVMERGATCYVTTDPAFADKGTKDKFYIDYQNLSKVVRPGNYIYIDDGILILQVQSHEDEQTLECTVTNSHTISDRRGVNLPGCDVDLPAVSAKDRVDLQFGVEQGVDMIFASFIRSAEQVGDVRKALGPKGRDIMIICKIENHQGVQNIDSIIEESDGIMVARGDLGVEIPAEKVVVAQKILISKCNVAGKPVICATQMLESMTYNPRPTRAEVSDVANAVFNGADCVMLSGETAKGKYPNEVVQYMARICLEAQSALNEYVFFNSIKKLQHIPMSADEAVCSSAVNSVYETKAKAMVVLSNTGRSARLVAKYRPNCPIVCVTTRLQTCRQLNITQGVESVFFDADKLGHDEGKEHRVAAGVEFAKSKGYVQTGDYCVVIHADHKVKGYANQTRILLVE
#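 Purified LmPK (0.1 nM) with 0.5 mM PEP and 0.1 mM ADP in imidazole buffer pH 7.2 with MgCl2/KCl, 1 h at room temperature. ATP formed was read by luciferase luminescence and normalized to no-enzyme and uninhibited controls.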
# Numbers without * were called inactive; ? = inconclusive; . = no result shown; [ ] = another dose, or the depositor's remark. In the library only some 0.77% were active in any assay of this set; here they are far more common. Unless noted, calls come from the whole dose curve; as a rule, active = well fitted curve in the direction sought with a large enough effect; inconclusive = small, poorly fitted or top-dose-only effect, or another doubt; inactive = no such curve, though single readings can be large; an effect the other way counts as inactive or inconclusive. Potency is the fitted concentration of half-maximal effect.
SMILES,RE007 growth inh,NS1 inh,TbPYK inhibitor,LmPK inhibitor
O=C(c1ccc([N+](=O)[O-])o1)N1CCc2ccccc21,-9%,-68%,-8%,-2%
CC(=O)N1CCC2(CCCN(C(=O)Nc3cccc(C#N)c3)C2)CC1,.,.,2%,.
O=[N+]([O-])c1ccc(COc2ccc(-c3[nH]ncc3-c3ccc(Cl)cc3)c(O)c2)cc1,-18%,20%,-2%,6%
O=C(c1ccc(Br)o1)N1CCc2ccccc21,.,-5%,.,14µM*
O=C(c1ccc(Br)o1)N1CCCc2ccccc21,?,-8%,-5%,-11%
Cc1cccc(C(=O)NNC(=O)c2c(O)c3ccccc3n(C)c2=O)c1,40µM*,-46%,5%,-7%
O=c1oc2ccccc2cc1-c1nc2ccccc2o1,?,-44%,-5%,?
Cc1ccccc1C(=O)Nc1ccc(S(=O)(=O)N2CCC(c3nc4ccccc4s3)CC2)cc1,.,.,-2%,.
O=C(N/N=C/c1ccncc1)c1ccccn1,-14%,8%,-2%,-26%
N/C(=N\OC(=O)c1cccs1)c1cccc(Br)c1,-27%,-76%,-5%,16µM*
CCc1nn2cc(-c3ccccc3)nc2s1,?,-40%,?,11µM*
CCOC(=O)/C=C1/N(C)c2ccccc2C1(C)C,-4%,-8%,0%,-2%
COc1ccccc1C(=O)NC1(C(F)(F)F)C(=O)Nc2c1c(=O)[nH]c(=O)n2-c1ccc(F)cc1 (stereo unspecified),.,.,8%,.
CC(=O)C1=C(C)NC(SCC(=O)c2ccc(F)cc2)=C(C#N)C1CC(C)C (stereo unspecified),-15%,?,14µM*,23%
O=C(CCC(=O)N(CC(=O)NC1CCCCC1)Cc1ccc(F)cc1)Nc1nccs1,0%,-3%,-1%,-4%
Cc1ccc(COc2ccsc2-c2n[nH]c(=S)n2C)cc1,0%[3.69 µM],-4%,.,-19%
Cc1ccsc1/C=N/NC(=O)c1ccc2c(c1)OCCO2,6%,-38%,0%,22µM*
C(=C1NCCN1)c1cccc2ccccc12,.,.,5%,.
COc1ccc(-n2cc(C(=O)O)c3ccccc3c2=O)cc1,1%,-2%,3%,1%
O=S(=O)(NCc1cc(-c2ccccc2Cl)no1)c1ccc(Cl)cc1,32µM*,-60%,?,2%
Cc1ccc(-n2c(-c3ccccc3)n[nH]c2=S)cc1,10%,-4%,?,?
Cc1ccc(NC2Sc3ccccc3NC2=O)cc1 (stereo unspecified),26%,.,14µM*,-9%
Cc1n[nH]c(=S)n1/N=C/c1ccc(-c2ccccc2[N+](=O)[O-])o1,11%,-2%,7.9µM*,-11%
Cc1cc2oc(=O)cc(-c3cc4ccccc4o3)c2cc1OC(=O)N(C)C,-16%,5%,-2%,0%
O=C(Oc1cccc2cccnc12)c1ccco1,28µM*,-5%,-9%,3%
SMILES,RE007 growth inh,NS1 inh,TbPYK inhibitor,LmPK inhibitor
Cc1ccc(NC(=O)N2CCc3ccccc32)cc1,?,-6%,-26%,25µM*
CCN(c1ccccc1)S(=O)(=O)c1ccc(NC(=O)c2cc(=O)c3cc(C)cc(C)c3o2)cc1,.,.,-6%,.
O=c1c2ccccc2sn1-c1ccc(S(=O)(=O)N2CCCC2)cc1,0%,-6%,6.3µM*,9%
Cc1cccc(-n2c(CCn3nc(C)c([N+](=O)[O-])c3C)n[nH]c2=S)c1,-7%,-4%,8.9µM*,?
Cc1c(C(=O)O)cccc1-c1ccc(/C=C2/NC(=O)N(c3ccccc3)C2=O)o1,-17%,5%,7%,-5%
N/C(=N\OC(=O)c1cccs1)c1ccccc1,?,-34%,?,13µM*
Cc1ccc(OCC(=O)N/N=C2\CCOc3c(C)cccc32)cc1,-18%,-3%,1%,-4%
COc1ccc(CNC(=O)CC(c2ccc(OC)c(OC)c2)N2Cc3ccccc3C2=O)cc1 (stereo unspecified),.,.,4%,.
CCc1cc(-c2n[nH]c(=S)n2-c2ccccc2C)cs1,5%,-15%,?,28µM*
O=S(=O)(NNc1cccc(Cl)n1)c1ccc(Cl)cc1,-6%,-24%,3%,2%
Cc1ccc(S(=O)(=O)Nc2ccc(-c3nc4ccc(C)cc4s3)cc2)cc1,-6%,19%,0%,-1%
CC(=O)Nc1ccc(N/C=C/C(=O)c2ccco2)cc1,-12%,-9%,5%,?
COc1cc(OC)cc(-c2n[nH]c(=S)n2-c2ccc3c(c2)OCO3)c1,0%,15%,?,5µM*
Cc1ccccc1CSCC1Nc2ccc(C(=O)NCCc3ccccc3)cc2NC1=O (stereo unspecified),32µM*,.,?,.
COc1ccc(CN2C(=O)c3ccccc3C2=O)cc1,18%,-16%,-2%,1%
S=c1[nH]nc(CCc2nc3ccccc3[nH]2)n1-c1cccc(Cl)c1,2%,0%,?,10µM*
Cc1ccc(C(=O)N2CCc3ccccc32)o1,?,-11%,-29%,14µM*
Cc1noc(C)c1-c1nnc(-c2ccc(C(F)(F)F)cc2)o1,-15%,3%,-1%,-3%
CCOc1ccc(NC(=O)Cn2sc3nc(C)cc(C)c3c2=O)cc1,-16%,12%,5.6µM*,-16%
N=C(N)c1ccc(/C=C\c2ccc(C(=N)N)cc2)cc1,.,-48%,.,.
C/C(=N\NC(=O)c1n[nH]c2c1CCC2)c1cccs1,3%,-10%,-5%,11µM*
O=C1C2C(C(=O)N1/N=C/c1ccc(N3CCCCC3)o1)C1C=CC2C12CC2 (stereo unspecified),0%,18%,25µM*,-9%
Cc1ccc(OCC(=O)Nc2nnc(SCc3cc(=O)c4ccccc4[nH]3)s2)cc1C,.,.,-10%,.
O=C(c1ccco1)N(Cc1ccc2c(c1)OCO2)Cc1cc2cc3c(cc2[nH]c1=O)OCO3,3%,2%,4%,-1%
O=S(=O)(Nc1cccnc1)c1cccc2cccnc12,.,11%,.,.

# Screening results as filed in PubChem.
